In the library only some 11% were active in any assay of this set; here they are far more common.
12-hLO inh – inhibitors of human 12-lipoxygenase (ALOX12) | purified 12-hLO, xylenol orange hydroperoxide absorbance | 0.12% of 150,000 active | P18054 | AID 1452 | Potency, µM (titrated, usually from 57.1 µM), most hits filed as inhibitors; active means well fitted curve in the direction sought with a large enough effect; inconclusive means small, poorly fitted or top-dose-only effect, or another doubt; inactive means no such curve, though single readings can be large; an effect the other way counts as inactive or inconclusive; further: nearly all actives have a fitted effect of over 55% in size
Target sequence (P18054 whole entry, looked up): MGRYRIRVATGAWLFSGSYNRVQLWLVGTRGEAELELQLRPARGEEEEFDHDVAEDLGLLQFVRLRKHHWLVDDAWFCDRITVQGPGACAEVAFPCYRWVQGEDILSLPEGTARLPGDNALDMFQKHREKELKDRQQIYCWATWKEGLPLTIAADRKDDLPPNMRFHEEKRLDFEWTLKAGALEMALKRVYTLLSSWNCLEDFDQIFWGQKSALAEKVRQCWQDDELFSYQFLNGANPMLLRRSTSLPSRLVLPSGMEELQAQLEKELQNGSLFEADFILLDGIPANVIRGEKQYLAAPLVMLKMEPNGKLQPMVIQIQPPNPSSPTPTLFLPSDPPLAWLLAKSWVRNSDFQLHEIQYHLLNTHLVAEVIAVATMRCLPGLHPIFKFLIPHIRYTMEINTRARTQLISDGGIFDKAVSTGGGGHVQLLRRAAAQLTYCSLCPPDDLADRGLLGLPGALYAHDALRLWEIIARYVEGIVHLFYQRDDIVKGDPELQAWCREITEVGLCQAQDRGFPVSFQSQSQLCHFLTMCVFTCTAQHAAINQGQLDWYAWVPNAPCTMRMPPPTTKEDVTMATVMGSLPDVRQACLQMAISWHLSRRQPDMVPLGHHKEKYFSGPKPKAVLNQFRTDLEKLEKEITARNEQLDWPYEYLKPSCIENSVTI
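Purified human 12hLO (150 nM final) was preincubated with compounds for 15 min at room temperature in 25 mM Hepes pH 7.0, 0.01% Triton X-100, then reacted with 40 uM arachidonic acid for 30 min. Hydroperoxide was detected with ferrous iron/xylenol orange.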
ALDH1A1 block – ALDH1A1 (human) enzyme inhibition | AID 1030 | Potency, µM (series often up to 75.3 µM), actives largely listed as inhibitors | P00352 | Purified ALDH1A1, NADH fluorescence, propionaldehyde substrate | 7.3% of 220,000 active
HPGD inh – blocks human HPGD enzyme activity | 4.3% of 150,000 active | Potency, µM, hits mostly inhibitors | P15428 | purified HPGD, NADH fluorescence kinetic, PGE2 substrate
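20 nM HPGD preincubated 15 min at room temperature with compound in 50 mM Tris-HCl pH 8, 0.01% Tween 20. Started with 1 mM NAD+ and 30 uM prostaglandin E2; NADH fluorescence (360/450 nm) read 5 times over 30-s intervals, last minus first.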
PNC inhibitor – inhibitors of perinucleolar compartment assembly | PC3M PTB-GFP, PNC prevalence imaging, 16 h; stronger effect = lower value | activity change (PNC), negative = inhibition, % at 10 µM | 3.1% of 140,000 active;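 active means readout at or below -70, meaning at least 70% loss of cells showing the perinucleolar compartment, a nuclear body marking cancer cells; inconclusive means readout between -30 and a set limit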
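PC3M cells stably expressing PTB-GFP, 750–1000 cells/well, treated 16 h at 37 °C with compound (23 nl of library stock), in duplicate. After paraformaldehyde fixation and Hoechst stain, imaged at 20x; PNC prevalence scored by image analysis.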
IMPase Li cell – cell-permeable IMPase inhibitors with lithium potentiation; CHO-M1 cells, IP1 TR-FRET (IP-One), carbachol + lithium; Potency, µM (titrated, usually from 59.4 µM), usual class: inhibitors; 0.35% of 210,000 active; AID 1457; active means well fitted curve in the direction sought with a large enough effect; inconclusive means small, poorly fitted or top-dose-only effect, or another doubt; inactive means no such curve, though single readings can be large; an effect the other way counts as inactive or inconclusive;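 further: IP1 builds up when IMPase is blocked and the TR-FRET signal falls; nearly all actives have a fitted effect of over 50% in size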
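CHO cells stably expressing M1 receptor (2000/well) were cultured 16–30 h, then exposed to compounds with a small lithium addition for 30 min at 37C. IP1 was measured by TR-FRET competition; AC50 from Hill fits.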
IMPase cell inh – membrane-permeable compound that blocks inositol monophosphatase; CHO-M1 cells, IP1 accumulation, HTRF TR-FRET ratio; P97697; 120,000 tested, under 10 active; inhibition (IP1 accumulation), % at 46.1 µM; active means well fitted curve in the direction sought with a large enough effect in the signal ratio, not every such curve was filed as active; inconclusive means small, poorly fitted or top-dose-only effect, or a change in a side signal; inactive means no such curve, though single readings can be large or run the other way; the % refers to the signal ratio;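 further: cells stimulated with carbachol in lithium chloride buffer; higher means more IMPase inhibition seen as more IP1 and lower FRET ratio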
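Measured: the HTRF emission ratio (665/620 nm) plus the 620 nm donor channel, each fitted to the Hill equation to give AC50. Cells were CHO-M1 given compounds up to 46 uM and a 30 min carbachol stimulation at 37C.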
A number is an active result; . = inactive; ? = inconclusive; / = not tested or not shown; ! = not active in a repeat; [ ] = remark or other dose. Unless noted, the call rests on the fitted dose curve; in most records, active means well fitted inhibition curve with a large enough effect (not every such curve was filed as active); inconclusive means small, poorly fitted or top-dose-only effect, or another doubt; inactive means no such curve, though single readings can be large or run the other way.

SMILES	12-hLO inh	ALDH1A1 block	HPGD inh	PNC inhibitor	IMPase Li cell	IMPase cell inh
Cn1c(=O)c2c(nc(N3CCN(c4ccccn4)CC3)n2Cc2ccccc2Cl)n(C)c1=O	.	1.1µM	.	.	.	.
Cc1c(Cl)cccc1NC(=O)c1cc2nc(-c3ccc4c(c3)OCO4)cc(C(F)(F)F)n2n1	/	/	/	/	/	.
CCOC(=O)CN1C(=O)C(O)(c2c(C)[nH]c3ccccc23)c2ccccc21 (configuration not stated)	.	0.28µM	.	.	.	.
COc1ccc(CNC(=O)c2ccc(S(=O)(=O)N3CCCC3)cc2)cc1OC	.	10µM	.	.	.	.
Cn1c(=O)c(-c2ccc(Cl)cc2)nc2cnc(Nc3ccccc3)nc21	/	.	/	/	.	/
COc1ccc(OC)c(NC(=O)N2CCCC(C(=O)c3ccccc3OC)C2)c1 (configuration not stated)	/	12.6µM	/	/	.	/
Cn1cccc1C(=O)N1CCC2(CCCN(C(=O)Nc3cccc(C#N)c3)C2)CC1	.	.	.	/	.	/
NNc1nc(-c2ccccc2Cl)nc2sc3c(c12)CCCC3	.	?	12.6µM	.	.	/
Cc1ccccc1Nc1nnc(SCc2cc(=O)n3ccsc3n2)s1	.	?	28µM	.	.	.
C=CCNC(=O)CSc1nnc(-c2ccccn2)n1Cc1ccccc1	/	35µM	/	/	.	/
CC(C)NC(=O)NC(=O)COC(=O)Cc1ccsc1	.	14µM	.	.	.	.
CC(=O)Nc1ccc(S(=O)(=O)N2CCN(CC3CC4C=CC3C4)CC2)cc1 (configuration not stated)	/	4.47µM	/	/	.	/
O=S(=O)(c1ccc(Cl)c(S(=O)(=O)N2CCCC2)c1)N1CCCC1	/	.	/	/	.	/
CC1NC2(C(=O)N(Cc3ccccc3)c3ccccc32)C2C(=O)N(c3ccccc3)C(=O)C12 (configuration not stated)	.	14µM	.	.	.	.
O=C(Cc1ccc(F)cc1)OCC(=O)c1cc2ccccc2o1	.	?	?	.	.	.
Cc1ccc2nc(SC(C)C(=O)N3CCOCC3)[nH]c2c1 (configuration not stated)	/	.	/	/	.	/
NC(=S)N/N=C/c1ccccc1[N+](=O)[O-]	/	22µM	/	/	.	/
COc1ccccc1NCC(=O)N/N=C/C=C/c1ccccc1	.	14.1µM	.	.	.	.
C[C@H](NC(=O)c1nc[nH]c1C(=O)N[C@@H](C)c1ccccc1)C(=O)OC(C)(C)C	/	4.47µM	/	/	.	/
O=C(NCCCn1ccnc1)c1ccc(N2CCCCC2)c([N+](=O)[O-])c1	/	7.9µM	/	/	.	/
CCN(CC)c1ccc(/C=N\N2CCN(Cc3ccc(C)cc3)CC2)cc1	/	0.79µM	/	/	.	/
O=C(NCC(F)(F)F)Nc1cccnc1	.	.	.	-100	.	.
O=C(NCc1cccs1)c1ccc(Cl)s1	.	.	16µM	.	.	.
Cc1ccc2[nH]c3c(=S)nc[nH]c3c2c1	.	.	.	.	12.6µM	?
CCn1c(=S)[nH]c2nc3c(cc2c1=O)CCCC3	.	.	.	.	?	.
SMILES	12-hLO inh	ALDH1A1 block	HPGD inh	PNC inhibitor	IMPase Li cell	IMPase cell inh
O=C(NNC(=S)NC1CCCCC1)c1sc2ccccc2c1Cl	.	22.4µM	.	.	.	/
CC(=O)Nc1ccc(S(=O)(=O)Nc2nc3ccccc3nc2N2CCCC2)cc1	.	11µM	.	.	.	.
C[C@]12CCC3c4ccc(O)cc4CCC3C1CCC2=O (some centres not stated)	.	.	.	/	.	/
Cc1ccc(C)c(Cc2c(C)nc3c(C(=O)N4CCOCC4)cnn3c2C)c1	.	?	?	?	.	.
CC(=O)C(Sc1nn(C)c(=S)s1)C(=O)Nc1ccccc1 (configuration not stated)	.	4.47µM	?	.	.	.
O=c1c(O)c(-c2ccccc2)oc2cc(O)cc(O)c12	.	.	.	/	.	.
CCOc1ccc(C(C)NC(=O)C2CCCC2)cc1 (configuration not stated)	/	.	/	/	.	/
Cc1oc(-c2cc3c(cc2Cl)OCO3)nc1CN1CCCC(C(=O)N2CCOCC2)C1 (configuration not stated)	/	1µM	/	/	.	/
CN1CCN(C(c2cccc(C(F)(F)F)c2)c2nnnn2Cc2ccccc2)CC1 (configuration not stated)	.	.	.	.	.	.
Cc1ccc(C(=O)CCNc2ccc(Br)cc2)o1	.	11.2µM	.	.	.	.
CCOC(=O)N1CCC(N2CCN(S(=O)(=O)c3ccc(Cl)cc3)CC2)CC1	.	14.1µM	.	.	.	.
Cn1cc(-c2nc3cnc(Oc4ccccc4)nc3n(Cc3cccs3)c2=O)c2ccccc21	/	.	/	/	.	/
O=c1c(-c2cc(F)cc(F)c2)nc2cnc(N3CCOCC3)nc2n1C1CC1	.	?	?	/	8.91µM	/
CC1(C(O)(C#CC[N+]2(C)CCCCC2)c2ccccc2)CCCC1 (configuration not stated)	/	.	/	/	.	/
O=C(Nc1ccc2ccccc2c1)c1ccc(NS(=O)(=O)c2ccc(Br)s2)cc1	.	.	.	.	.	/
Cc1ccc(-c2ccc(/C=N/O)o2)cc1[N+](=O)[O-]	/	3.2µM	/	/	.	/
CCOC(=O)C1=NO[C@@]2(C=C(Br)C3(OCCCO3)[C@H]3O[C@H]32)C1	/	.[13.5 µM]	/	/	/	/
Cc1cc(OCC(=O)Nc2cc(-c3nn4c(C)nnc4s3)ccc2C)ccc1Cl	.	.	.	.	28.2µM	.
CCOc1cccc(C(=O)N(Cc2ccc(CC)cc2)C2CCS(=O)(=O)C2)c1 (configuration not stated)	/	/	/	/	/	.
CC(C)(/C=N/O)/[N+]([O-])=C/C=[N+](\[O-])C(C)(C)/C=N/O	.	?	.	.	.	.
CCOC(=O)COc1ccc2ccccc2c1/C=C/[N+](=O)[O-]	.	13µM	3.5µM	.	.	.
CC(C)C[C@H](NC(=O)c1nc[nH]c1C(=O)N(C)Cc1ccccc1)C(=O)OC(C)(C)C	/	7.94µM	/	/	.	/
O=C(CSC1=NC(=O)C(c2ccccc2)C(=O)N1)Nc1ccccc1Cl (configuration not stated)	.	20µM	.	?	.	.
Cc1ccccc1-c1noc(N)c1C#N	.	.	.	.	.	.
COc1ccc(C(=O)OC2CCN(c3ncc(C(F)(F)F)cc3Cl)CC2)cc1	.	.	.	.	.	.
CCCCCCCC#Cc1ccccc1/C=N/S(=O)c1ccc(C)cc1 (configuration not stated)	?	20µM!	13µM	.	.	/
Cc1ccc(CNC(=O)CCCc2ccccc2)cc1	/	.	/	/	.	/
CCOC(=O)c1c(NC(=O)CCl)sc(CN(C)C)c1-c1ccccc1	/	7.1µM	/	/	.	/
O=[N+]([O-])c1ccc([C@@H](Nc2ccccc2)c2ccc3cccnc3c2O)cc1	.[11.4 µM]	?	.	/	.	/
COc1cc([N+](=O)[O-])cc(/C=N/NC(=O)c2ccc(C)nc2)c1O	.	.	.	.	.	/
